A short description of experiment [1]: qHTS profiling for inhibitors of Plasmodium falciparum proliferation (AID 504749). Also: nearly all actives have a fitted effect of over 60% in size.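 As to activity, negative = inhibition: 0% = DMSO vehicle and full inhibition = artemisinin control.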 The note with it: P. falciparum in erythrocytes, SYBR Green DNA, 72 h. The method in brief:
(§1)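 P. falciparum-infected erythrocytes (0.3% parasitemia, 2.5% hematocrit) incubated with compound 72 h at 37 C, 5% CO2. Parasite DNA detected by SYBR Green after lysis, overnight at room temperature; normalised to 0.29 uM artemisinin and DMSO.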
For orientation: Quantitative high-throughput screening tests each substance at several concentrations.

The subject of a further experiment is 3D7. Described as above. Conditions: P. falciparum in erythrocytes, SYBR Green DNA, 72 h; series mostly up to 28.7 µM. The method in brief: as §1
The next experiment concerns 7G8. Described as above. The note with it: P. falciparum in erythrocytes, SYBR Green DNA, 72 h; series mostly up to 28.7 µM. The method in brief: as §1
The subject of a further experiment is AA1029. The description is as above. The note with it: P. falciparum in erythrocytes, SYBR Green DNA, 72 h; series mostly up to 28.7 µM. The method, boiled down: as §1
The next experiment deals with AS120. Described as above. Conditions: P. falciparum in erythrocytes, SYBR Green DNA, 72 h; series mostly up to 28.7 µM. The method, boiled down: as §1
For another experiment, the system named is ATS189. The description is as above. The note with it: P. falciparum in erythrocytes, SYBR Green DNA, 72 h; series mostly up to 28.7 µM. The method in brief: as §1
Where [2] appears, read: at 28.7 µM (top of the series), parasite line A.
Setting [3] is: at 28.7 µM (top of the series), parasite line B.
[4] abbreviates: at 12.8 µM (top of the series), parasite line A.
Setting [5] is: at 12.8 µM (top of the series), parasite line B.

Records with an inconclusive call do not appear. A number with no mark means an inactive call. Activity calls are given as the source filed them. Calls follow the shape of the dose curve; as a rule, active = well fitted inhibition curve with a large enough effect; inconclusive = small, poorly fitted or top-dose-only effect; inactive = flat fitted curve, though single readings scatter.
Potency is read from the fitted curve at half-maximal effect.

As for `CCc1ncnc2cc(OC)c(OC)cc12`, the activity, negative = inhibition in experiment [1] (setting [2]) is -5.32%; in experiment [1] (setting [3]), 10.1%. The Potency result with 3D7, in the experiment with 7G8, in the experiment with AA1029, with AS120 and in the experiment on ATS189 was “inactive” each time.

Regarding `CCOC(=O)c1c[nH]c2cc(OCC(C)C)c(OCC(C)C)cc2c1=O`, the Potency is 39.8 nM (active) in experiment [1] (parasite line A); 56.2 nM (active) in experiment [1] (parasite line B); 126 nM (active) with 3D7; 70.8 nM (active) in the experiment with 7G8; 79.4 nM (active) with AA1029; 44.7 nM (active) in the experiment with AS120. In addition, in the experiment on ATS189, the Potency was 63.1 nM (active).

Take `O=P(O)(O)O`: the activity, negative = inhibition in experiment [1] (setting [2]) is 1.79%; in experiment [1] (setting [3]), 16.4%. Besides, the Potency entry in the experiment with 3D7, in the experiment with 7G8, in the experiment on AA1029, in the experiment on AS120 and in the experiment on ATS189 was “inactive” throughout.

`CC(=O)[O][Al][O]C(C)=O`: the activity, negative = inhibition in experiment [1] (setting [2]) is 4.56%; in experiment [1] (setting [3]), 3.22%. Moreover, the Potency result in the experiment with 3D7, with 7G8, with AA1029, in the experiment with AS120 and with ATS189 was “inactive” in each case.

As for `C=C1C(CCl)(CCl)C2(Cl)C(Cl)C(Cl)C1(Cl)C2(Cl)Cl` (stereo not given), the Potency in experiment [1] (parasite line A) is 2510 nM (active); in experiment [1] (parasite line B), 1260 nM (active); with 3D7, 1780 nM (active); in the experiment on 7G8 it was 282 nM (active); in the experiment with AA1029, 3160 nM (active); in the experiment with AS120, 2000 nM (active). For the same molecule, the Potency in the experiment with ATS189 was 3160 nM (active).

`CCOC(=S)SSC(=S)OCC`: the figures for the activity, negative = inhibition in experiment [1] (setting [2]) and in experiment [1] (setting [3]) were 12.6% and -0.533%, respectively. In addition, the Potency entry with 3D7, in the experiment with 7G8, in the experiment on AA1029, in the experiment on AS120 and with ATS189 was “inactive” each time.

On to `CC/C(=C(/CC)c1ccc(OP(=O)(O)O)cc1)c1ccc(OP(=O)(O)O)cc1`, for which the activity, negative = inhibition in experiment [1] (setting [2]) was 13.6%; in experiment [1] (setting [3]) it was -2.71%. Also, the Potency entry in the experiment on 3D7, with 7G8, with AA1029, in the experiment on AS120 and with ATS189 was “inactive” in each case.

`CC(C)(Oc1ccc(C2CCCc3ccccc32)cc1)C(=O)O` (stereo not given): the activity, negative = inhibition was 0.13% in experiment [1] (setting [2]) and 7.8% in experiment [1] (setting [3]). Further, the Potency entry in the experiment with 3D7, in the experiment on 7G8, in the experiment with AA1029, in the experiment with AS120 and in the experiment on ATS189 was “inactive” each time.

As to `C[Se]CC[C@H](N)C(=O)O`, the results for the activity, negative = inhibition in experiment [1] (setting [2]) and in experiment [1] (setting [3]) were 7.69% and 13.1%, respectively. In addition, the Potency result in the experiment on 3D7, in the experiment with 7G8, in the experiment on AA1029, in the experiment on AS120 and with ATS189 was “inactive” in each case.

`O=C(O)Cc1cc(I)c(Oc2ccc(O)c(I)c2)c(I)c1`: the values for the activity, negative = inhibition in experiment [1] (setting [4]) and in experiment [1] (setting [5]) were 1.81% and 6.07%, respectively. Also, the Potency result with 3D7, in the experiment on 7G8, in the experiment on AA1029, in the experiment on AS120 and in the experiment with ATS189 was “inactive” each time.

Turning to `CCCCC[C@H](O)/C=C/[C@H]1[C@H](O)CC(=O)[C@@H]1C/C=C\CCCC(=O)O`, the results for the activity, negative = inhibition in experiment [1] (setting [2]) and in experiment [1] (setting [3]) were 7.21% and 0.0897%, respectively. For the same molecule, the Potency result in the experiment on 3D7, in the experiment with 7G8, in the experiment with AA1029, in the experiment with AS120 and with ATS189 was “inactive” each time.

For `CCCc1ccc(C(=O)O)cc1`, the activity, negative = inhibition was -2.85% in experiment [1] (setting [2]) and -4.82% in experiment [1] (setting [3]). Moreover, the Potency result in the experiment with 3D7, in the experiment on 7G8, in the experiment on AA1029, in the experiment on AS120 and in the experiment on ATS189 was “inactive” throughout.

Regarding `CCOC(C)OCC`, the results for the activity, negative = inhibition in experiment [1] (setting [2]) and in experiment [1] (setting [3]) were -1.66% and -9.74%, respectively. The Potency entry in the experiment with 3D7, in the experiment on 7G8, in the experiment on AA1029, with AS120 and with ATS189 was “inactive” each time.

As to `O=C1NCCN1c1ncc([N+](=O)[O-])s1`, the activity, negative = inhibition in experiment [1] (setting [4]) is -20%; in experiment [1] (setting [5]), -14.4%. The Potency entry in the experiment on 3D7, with 7G8, in the experiment on AA1029, in the experiment with AS120 and in the experiment with ATS189 was “inactive” in each case.

As to `COc1ccc(/C=N/NC(=O)c2ccncc2)c(C(=O)O)c1OC`, the activity, negative = inhibition was 15.9% in experiment [1] (setting [2]) and -6.37% in experiment [1] (setting [3]). The Potency entry with 3D7, in the experiment with 7G8, in the experiment on AA1029, in the experiment on AS120 and with ATS189 was “inactive” each time.

As for `O=C(O)c1cc(N=Nc2ccc(O)c(C(=O)O)c2)ccc1O`, the activity, negative = inhibition in experiment [1] (setting [2]) is 9.5%; in experiment [1] (setting [3]) it was 11.5%. The Potency result with 3D7, in the experiment on 7G8, in the experiment with AA1029, with AS120 and with ATS189 was “inactive” in each case.

Regarding `COC(=O)CC[C@H](N)C(=O)O`, the activity, negative = inhibition in experiment [1] (setting [2]) is 18.1%; in experiment [1] (setting [3]), 11.5%. For the same molecule, the Potency result in the experiment with 3D7, in the experiment on 7G8, in the experiment with AA1029, with AS120 and in the experiment with ATS189 was “inactive” in each case.

`CC(C)(C)c1ccc2c(S(=O)(=O)O)c(C(C)(C)C)ccc2c1`: the activity, negative = inhibition in experiment [1] (setting [2]) is 16.3%; in experiment [1] (setting [3]) it was 12.2%. The Potency result in the experiment on 3D7, in the experiment on 7G8, with AA1029, with AS120 and with ATS189 was “inactive” in each case.

In the case of `CCOC(=O)[C@@H](N)CS`, the activity, negative = inhibition in experiment [1] (setting [2]) is -7.81%; in experiment [1] (setting [3]), 16.4%. The Potency entry in the experiment with 3D7, in the experiment with 7G8, in the experiment with AA1029, in the experiment on AS120 and in the experiment with ATS189 was “inactive” in each case.

Take `CC12CCC(C1)C(C)(C)C2=O` (stereo not given): the activity, negative = inhibition in experiment [1] (setting [2]) was 8.34%; in experiment [1] (setting [3]), 10.9%. For the same molecule, the Potency entry in the experiment with 3D7, in the experiment with 7G8, with AA1029, in the experiment on AS120 and with ATS189 was “inactive” in each case.

Take `CCc1ccc(S(=O)(=O)O)cc1`: the results for the activity, negative = inhibition in experiment [1] (setting [2]) and in experiment [1] (setting [3]) were -3.46% and 4.58%, respectively. In addition, the Potency entry in the experiment on 3D7, in the experiment on 7G8, with AA1029, in the experiment with AS120 and with ATS189 was “inactive” throughout.

On to `Oc1cc(O)cc(O)c1`, for which the activity, negative = inhibition was 0.686% in experiment [1] (setting [2]) and -2.93% in experiment [1] (setting [3]). The Potency entry with 3D7, in the experiment on 7G8, in the experiment with AA1029, in the experiment on AS120 and with ATS189 was “inactive” in each case.

Take `NCCO/C=C/[C@H](N)C(=O)O`: the values for the activity, negative = inhibition in experiment [1] (setting [2]) and in experiment [1] (setting [3]) were 6.56% and 15.6%, respectively. The Potency entry with 3D7, in the experiment on 7G8, with AA1029, in the experiment with AS120 and in the experiment on ATS189 was “inactive” throughout.

Regarding `O=C(O)CCC(=O)c1ccc(-c2ccccc2)cc1`, the activity, negative = inhibition was -3.71% in experiment [1] (setting [4]) and 12.2% in experiment [1] (setting [5]). Besides, the Potency entry with 3D7, in the experiment on 7G8, with AA1029, in the experiment with AS120 and in the experiment on ATS189 was “inactive” throughout.

`FC(F)OC(Cl)C(F)(F)F` (stereo not given): the figures for the activity, negative = inhibition in experiment [1] (setting [2]) and in experiment [1] (setting [3]) were 2.2% and 13%, respectively. For the same molecule, the Potency result with 3D7, in the experiment with 7G8, with AA1029, in the experiment with AS120 and in the experiment with ATS189 was “inactive” in each case.

For the origin of these results see PubChem BioAssay (NCATS).
